Results: PubChem BioAssay

What follows are compounds tested against E3 ubiquitin-protein ligase XIAP (Homo sapiens) (UniProt P98170) (assay: small molecules binding XIAP protein – biophysical, small-molecule microarray, fluorescence 635 nm, primary screen (AID 1181;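 note: score merges 667 nm emission and signal to noise over triplicate slides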)). Settings: higher = more signal.
Sequence of E3 ubiquitin-protein ligase XIAP (Homo sapiens) (P98170 whole entry, looked up): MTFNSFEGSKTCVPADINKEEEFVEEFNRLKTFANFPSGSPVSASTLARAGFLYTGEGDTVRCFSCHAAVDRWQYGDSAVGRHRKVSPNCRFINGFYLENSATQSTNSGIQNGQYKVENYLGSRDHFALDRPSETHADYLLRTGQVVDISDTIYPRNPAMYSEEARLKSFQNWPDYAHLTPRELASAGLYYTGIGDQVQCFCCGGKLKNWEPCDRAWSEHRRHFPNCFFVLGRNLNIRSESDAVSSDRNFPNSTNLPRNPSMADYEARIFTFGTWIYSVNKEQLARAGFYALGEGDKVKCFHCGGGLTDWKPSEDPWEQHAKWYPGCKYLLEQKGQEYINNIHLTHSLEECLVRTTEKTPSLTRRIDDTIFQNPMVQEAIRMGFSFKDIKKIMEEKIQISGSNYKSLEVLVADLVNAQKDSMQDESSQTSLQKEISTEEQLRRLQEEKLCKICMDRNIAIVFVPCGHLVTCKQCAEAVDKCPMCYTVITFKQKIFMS
For C=CC[C@]1(C(=O)O)N=C(c2ccc(OCCCO)cc2)O[C@H]1c1ccccc1N=[N+]=[N-], the composite z-score was -0.0095.
For CCOC(=O)C1=C[C@@H](c2ccccc2)N(S(=O)(=O)c2ccc(C)cc2)[C@H]1c1ccc(F)cc1, the composite z-score was 0.155.
Work on C=CCC(OC(C)=O)[C@@H]1[C@@H](N(Cc2cccc3ccccc23)C(=O)c2ccc(C)cc2)c2cc(OCCCO)ccc2N1C(=O)c1ccc(-c2ccccc2)cc1 (stereo partly specified) yielded a composite z-score of 0.146.
COc1ccc(-c2cc3c(c(-c4ccccc4)n2)[Si](C(C)C)(C(C)C)O[C@H]3c2ccccc2)cn1 was tested, and the composite z-score was 0.113.
Compound Cc1ccc(S[C@]2(C(=O)O)CC(=O)N(Cc3cc(C(F)(F)F)cc(C(F)(F)F)c3)[C@@H]2c2ccc(CO)cc2I)cc1 has a composite z-score of -0.136.
Compound O=C1O[C@H](c2ccccc2)[C@H](c2ccccc2)N2[C@H]1[C@@H](C(=O)Nc1nc3ccccc3s1)[C@]1(C(=O)Nc3ccc(C#CC4(O)CCCCCC4)cc31)[C@H]2c1ccc(O)cc1 has a composite z-score of -0.0426.
Compound O=C1C2C=CC(C(O)C#Cc3ccccc3)N(Nc3ccccc3)C2C(=O)N1c1ccccc1 (stereo unspecified) has a composite z-score of -0.189.
CN1C(=O)C2C=CC(C(O)C3CC=CCC3)N(Nc3ccccc3)C2C1=O (stereo unspecified) gave a composite z-score of 0.301.
For COCCCNC(=O)[C@@]1(c2ccc([N+](=O)[O-])cc2)CC(=O)N(C2CCCCC2)[C@@H]1c1ccc(CO)cc1, the composite z-score was 0.147.
Cc1ccccc1C(O)C1C=CC2C(=O)N(c3ccccc3)C(=O)C2N1Nc1ccc(C#N)cc1 (stereo unspecified) gave a composite z-score of 0.198.
Compound CCOC(=O)C[C@H]1[C@H](OC(=O)Cc2ccc3c(c2)OCO3)[C@@H](NC(=O)c2ccc3ccccc3c2)c2cc(OCCCO)ccc2N1C(=O)Cc1ccc(OC)cc1 has a composite z-score of -0.0151.
Work on COC(=O)[C@@]1(Cc2ccccc2CN=[N+]=[N-])N=C(c2ccc(OCCCO)cc2)O[C@H]1c1ccccc1N=[N+]=[N-] yielded a composite z-score of -0.0095.
O=C/C=C/c1ccc(/C=C/c2ccccc2)cc1 was tested, and the composite z-score was -0.242.
Work on CC(C)NC(=O)[C@@]1(Cc2ccccc2I)c2ccccc2C(=O)N(C2CCCCC2)[C@H]1c1ccc(CO)cc1 yielded a composite z-score of 0.106.
With C=CCC(OC(C)=O)[C@@H]1[C@@H](N(Cc2cccc3ccccc23)C(=O)Cc2ccc(F)cc2)c2cc(OCCCO)ccc2N1C(=O)Cc1ccc2ccccc2c1 (stereo partly specified) the composite z-score was -0.0332.
For CCCC=C(CCC)[C@@H](NC(=O)c1ccc(C(F)(F)F)cc1)c1ccccc1, the composite z-score was -0.253.
